# Bioassay records (PubChem BioAssay)
# tim23-1 inh: growth inhibitors of tim23-1 mutant yeast | inhibition, % at 20 µM | 1.3% of 330,000 active | S. cerevisiae tim23-1 growth, BacTiter-Glo luminescence, 24 h;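 active = growth inhibition of the mutant yeast at or above 50%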;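 also: temperature-sensitive mutant grown at 25 °C; plate controls were DMSO-treated mutant yeast for no effect and medium wells lacking yeast for full effect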
# TIM10 inh: growth inhibitors of TIM10 yeast strain; S. cerevisiae TIM10 strain growth, BacTiter-Glo luminescence, 24 h; inhibition, % at 10 µM; 1.4% of 330,000 active; AID 463195;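 active = inhibition of 40% or more at the single tested concentration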;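 also: wild-type TIM10 isogenic control strain grown at permissive 25 °C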
# SKKanGAS inh: SKKanGAS growth inhibition; 1.3% of 300,000 active; inhibition, % at 7.5 µM; AID 1662; S. pyogenes SKKanGAS, kanamycin growth, BacTiter-Glo, 6 h;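 active = mean replicate score, as percent of positive control median, at least 50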;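 also: strain carries kanamycin resistance gene driven by streptokinase promoter and grows in 40 µg/ml kanamycin; loss of luminescence reflects streptokinase promoter inhibition or plain growth inhibition; 0% = median of DMSO wells and 100% = positive control at its reference dose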
# tim10-1 inh: inhibits growth of tim10-1 mutant yeast. 2.2% of 330,000 active. AID 463190. S. cerevisiae tim10-1 ts strain growth, BacTiter-Glo, 24 h. inhibition, % at 20 µM;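 active = inhibition of at least 40%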;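 also: mutant grown at 25 °C; 0% = DMSO wells with yeast and 100% = wells holding no yeast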
# PfHsp90 yeast 2: reduces growth (ATP signal) of yeast expressing P. falciparum Hsp90. S. cerevisiae expressing PfHsp90, BacTiter-Glo ATP, 48 h; yeast lacking PDR1 and PDR3 efflux regulators. inhibition, % at 9.4 µM. 0.32% of 310,000 active. AID 504621;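 active = every replicate shows inhibition above about 80%, whatever the replicate mean, limit read from the data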;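 also: 0% = DMSO neutral controls and 100% = 20 µM radicicol positive controls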
# NALP3 yeast inh: NALP3 inhibition in yeast; 0.39% of 330,000 active; Yeast reconstituted NLRP3/ASC/caspase-1, beta-gal luminescence, 24 h; AID 2825; inhibition, % at 10 µM;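 active = inhibition of 50% or more; inactive = inhibition below 50%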;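 also: plate controls were induced DMSO wells for no effect and uninduced yeast grown without galactose for full effect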
# Active calls of the source: *; x = no result shown. Rows were chosen to be rich in hits. Some 4.5% of all compounds tested hit in one or more screens of this group.
SMILES,tim23-1 inh,TIM10 inh,SKKanGAS inh,tim10-1 inh,PfHsp90 yeast 2,NALP3 yeast inh
O=C(c1ccc(Cn2cc(Cl)cn2)cc1)N1CCN(c2ccccc2)CC1,31,13,1,34,29,21
CCCOc1cc(N(CC)CC)ccc1/C=C(/C#N)c1nc2ccc(C)cc2[nH]1,20,0,61*,11,-37,44
Clc1ccc(-c2cc(C3CCNCC3)[nH]n2)cc1,18,6,2,-3,-1,18
CCOC(=O)C1(N(CC)CC)Sc2cc(C)ccc2NC1=O (stereo not given),34,30,-9,28,x,26
O=C(NCCN1CCOCC1)c1c(O)nc2sccn2c1=O,3,3,11,14,1,16
c1ccc2sc(SCSc3nc4ccccc4s3)nc2c1,10,-3,54*,-8,-18,14
COc1ccc(C(NC(=O)c2cc(OC)ccc2OC)c2ccccc2)cc1 (stereo not given),24,-7,-2,5,-27,8
Cc1ccc(C(=O)O/N=C(\c2ccccc2)c2ccncc2)cc1,24,25,0,28,5,25
CCCCCCCCN1[C@@H](CC(=O)O)c2cc(C(F)(F)F)ccc2S1(=O)=O,18,20,7,29,-20,8
NC(=O)CCCn1c(C(=O)c2cc(Cl)c(N)c(Cl)c2)c2ccc([N+](=O)[O-])cc2[n+]1[O-],18,16,69*,22,-20,6
CC(Oc1ccc(Cl)cc1Cl)C(=O)Nc1ccc2oc(-c3ccncc3)nc2c1 (stereo not given),16,2,51*,14,x,16
O=C(NCc1ccccn1)c1ccc2nc(C3CCCCC3)oc2c1,14,4,-1,14,22,9
CS(=O)(=O)c1ccc2nc(NC(=O)c3ccc(NS(=O)(=O)c4cccc([N+](=O)[O-])c4)cc3)sc2c1,-30,-22,62*,-6,-4,28
COc1ccc(/C=C(/NC(=O)c2ccccc2)C(=O)N/N=C/c2sccc2C)cc1,12,9,-7,5,9,-8
Cc1ccc(O)c(C2=NNC(c3ccc(Cl)cc3)C2)c1 (stereo not given),31,20,57*,23,-19,4
CCOC(=O)c1sc2nc(C)nc(NCc3ccc(Cl)cc3)c2c1C,28,-10,32,23,10,6
Cc1ccc(-c2[nH]ncc2C(=O)c2cccc(F)c2)c(O)c1,30,5,-2,33,0,6
CCc1cccc(C)c1NC(=O)CSc1nnc(C)o1,3,8,0,-2,12,17
COc1ccccc1CN(C)C(=O)c1cc(-c2cccs2)nc2ccccc12,25,6,12,30,11,2
Cc1onc(-c2ccccc2)c1C(=O)NNC(=S)NC(=O)c1ccc2c(c1)OCO2,48,27,98*,15,-3,40
COc1cc2c(cc1NC(=O)CN1CCN(S(=O)(=O)c3ccc(C)cc3)CC1)oc1ccccc12,-8,-14,14,12,0,10
COc1ccc2nc(N3CCCCC3)c(/C=C3\SC(=S)NC3=O)cc2c1,28,22,86*,22,13,25
CCOC(=O)c1sc2nc(Cc3ccc(Cl)cc3)[nH]c(=S)c2c1C,-15,-4,58*,-25,-24,14
O=C(/C=C/c1ccccc1)NC(NC(=S)Nc1ccc(Cl)cc1Cl)C(Cl)(Cl)Cl (stereo not given),-3,-5,76*,4,29,3
CC(C)(C)c1ccc(C2CC2C(=O)N/N=C\c2ccc[nH]2)cc1 (stereo not given),9,0,13,12,10,-9
SMILES,tim23-1 inh,TIM10 inh,SKKanGAS inh,tim10-1 inh,PfHsp90 yeast 2,NALP3 yeast inh
O=C(COC(=O)COc1ccc(Cl)cc1)Nc1ncc(Br)s1,6,-7,x,0,x,11
Cc1onc(-c2ccccc2)c1C(=O)NNC(=S)NC(=O)/C=C/c1cccs1,39,31,95*,32,-15,34
COc1ccc2c(c1)[nH]c1c(=O)n(/N=C/c3ccc(OC)c(CN4CCCC4)c3)cnc12,24,8,9,-3,-4,5
COc1cccc(/C=N/Nc2cc(N3CCOCC3)ncn2)c1O,47,-20,99*,-13,-3,45
COc1ccc(CNC(=O)C2CCCN(S(=O)(=O)c3ccc4c(c3)CCCN4C(C)=O)C2)cc1 (stereo not given),15,3,0,21,10,-1
Cc1ccc(NC(=O)CC2S/C(=N/N=C/c3c[nH]c4ccccc34)NC2=O)cc1 (stereo not given),-12,-3,3,6,-18,-5
COc1ccc(-c2nn(-c3ccccc3)cc2C(=O)N2CCN(S(=O)(=O)c3ccccc3[N+](=O)[O-])CC2)cc1,x,x,x,x,99*,x
Oc1ccc(C=NN=C2c3ccccc3-c3ccccc32)c(O)c1,x,x,x,x,137*,x
Cc1nn(-c2ccccc2)c(C)c1/C=N/NC(=O)c1cc(-c2ccc(Cl)s2)[nH]n1,24,19,59*,24,x,13
CCCCN(C(=O)c1ccc(C)c(S(=O)(=O)N2CCOCC2)c1)c1c(N)n(CC(C)C)c(=O)[nH]c1=O,5,-1,21,1,x,4
COc1ccccc1NS(=O)(=O)c1ccc2[nH]c(=S)oc2c1,-9,-7,x,-15,x,10
CCCC(=O)NC(c1ccc(OC)c(OC)c1)c1cc(Cl)c2cccnc2c1O (stereo not given),8,-7,23,26,100*,17
Cc1cccc(NC(=S)Nc2cccc(C(F)(F)F)c2)n1,35,8,17,20,-35,18
O=[N+]([O-])c1cccc(/C=N/Nc2nc(N3CCCCC3)nc(N3CCCCC3)n2)c1,16,13,52*,13,-20,21
O=C(COC(=O)c1ccc([N+](=O)[O-])s1)NNC(=O)c1ccccc1,27,16,x,7,x,17
O=C(c1ccc(Cl)cc1)c1cnc(Nc2ccccc2Cl)s1,17,25,75*,23,13,15
Cc1ccc(-c2cc(C(=O)Nc3ccc(S(=O)(=O)Nc4cc(C)on4)cc3)c3ccccc3n2)c(C)c1,20,7,54*,14,-9,19
Cc1cc(C)c2c(N=NN3CCCCC3)[nH]nc2n1,43,23,4,36,110*,10
COc1ccc2[nH]c(C(=O)N/N=C/c3ccccc3OC)cc2c1,41,-1,-4,13,0,21
CCc1cc2c(=O)n(Cc3ccco3)c(SCc3c(C)noc3C)nc2s1,26,13,99*,29,38,3
Nc1ccc(-c2nc3nc(N)nc(N)c3nc2-c2ccc(N)cc2)cc1,-3,-8,62*,11,10,16
O=C(O)CC(NC(=O)Cc1ccc(Cl)cc1)c1ccco1 (stereo not given),13,5,-9,11,x,17
